The values that follow come from PubChem BioAssay.

Activity calls are given as the source filed them. No rule for the calls is given here.

The assay can be described thus: Brca1-Bard1 BiLC signal decrease – luminescence, single concentration, counter-screen for Mdm2/MdmX interaction inhibitor project, confirmation (AID 504668). To be noted: Brca1/Bard1 bimolecular luciferase complementation counterscreen, at 8 µM, hits give high values. In general terms: Counterscreens check selectivity or assay interference.
One may read the inhibition as the relative decrease from the control value, in per cent. Turning to `O=C(Nc1ccc(Cl)cc1)Nc1ccc(N2CCCC2)c(S(=O)(=O)Nc2ccccc2Cl)c1`, the inhibition was 24% (active).

Consider `COc1cc(OC)c2cc(C(=O)N/N=C/c3cccc(OC)c3O)[nH]c2c1`, for which the inhibition is 33.8% (active).

Regarding `O=C(CCCl)Nc1nc2c(s1)CCc1ccccc1-2`, the inhibition is 24.6% (active).

Consider `N#CC1=C(N)C(C#N)(C#N)C(c2cccnc2)C2CC(c3ccccc3)CC=C12` (stereo not given), for which the inhibition was 23.1% (active).

Consider `CC(=O)NC(c1ccco1)c1ccc2cccnc2c1O` (stereo not given), for which the inhibition is 27.7% (active).

Consider `COc1ccc(C(NC(=O)c2cccnc2)c2cc(Cl)c3cccnc3c2O)cc1OC` (stereo not given), for which the inhibition was 26.3% (active).

On to `Cc1ccc(C(=O)N/N=C/c2c(O)ccc3ccccc23)cn1`, for which the inhibition is 26.6% (active).

Regarding `COc1ccc([N+](=O)[O-])cc1NC(=S)NC(NC(=O)C(c1ccccc1)c1ccccc1)C(Cl)(Cl)Cl` (stereo not given), the inhibition is 29.2% (active).

As for `C=CCn1c(O)c(N=NC(=S)Nc2cccc(C)c2)c2ccccc21`, the inhibition was 33.1% (active).

`CC(C)CC(=O)NC(c1cccs1)c1ccc2cccnc2c1O` (stereo not given): the inhibition was 25.3% (active).

As to `CCN1CCN(CCCNC(=O)c2ccc(/C=C3/Sc4ccccc4N(Cc4ccccc4F)C3=O)cc2)CC1`, the inhibition was 24.1% (active).

`CC(C)(C)c1cc(NC(=O)CCl)n(-c2ccccc2)n1`: the inhibition was 24.1% (active).

Regarding `O=C(Nc1ccc(-c2nc3ccccc3[nH]2)cc1)c1ccc2c(c1)OCO2`, the inhibition is 28.7% (active).

Take `N#C/C(=N/Nc1ccc(OC(F)(F)F)cc1)C(N)=S`: the inhibition was 35% (active).

Consider `O=C(CN1CCCc2ccccc21)N/N=C/c1c(O)ccc2ccccc12`, for which the inhibition was 30.3% (active).

As for `COc1ccc(CCNC(=O)c2cc3c(=O)n4ccccc4nc3n(Cc3ccco3)c2=N)cc1OC`, the inhibition was 26.2% (active).

Take `Cc1ccc2cc(CN(CC3CCCO3)C(=S)Nc3ccccc3)c(=O)[nH]c2c1C` (stereo not given): the inhibition is 35.3% (active).

On to `C/C(N=Nc1nc2ccccc2s1)=N\Nc1ccccc1O`, for which the inhibition is 26.2% (active).

Consider `CCSc1nsc(NC(=O)Nc2cccc(F)c2)n1`, for which the inhibition is 26.2% (active).

Regarding `Cc1sc2ncnc(N3CCC(C(=O)Nc4ccccc4C(C)(C)C)CC3)c2c1C`, the inhibition was 27.8% (active).

For `O=C(Nc1c2ccccc2nc2ccccc12)C(Cl)(Cl)Cl`, the inhibition is 33.7% (active).

Take `Cc1ccc(-c2cnc(C3CC3)o2)cc1S(=O)(=O)Nc1ccccc1`: the inhibition was 33.6% (active).

For the compound `O=S(=O)(c1ccc(Cl)cc1)N1CCN(Cc2ccc(O)c3ncccc23)CC1`, the inhibition was 25% (active).

As for `CCCSc1nnc(NC(=O)Nc2ccc(F)cc2)s1`, the inhibition is 28.5% (active).

`COc1ccc(/C=C2/SC(=S)N(CCCC(=O)N3CCN(C)CC3)C2=O)cc1`: the inhibition is 31.7% (active).

For the compound `Cc1ccc(C(=O)N2C(CC(=O)Nc3ccc(Cl)cc3)C(=O)NC3CCCCC32)cc1` (stereo not given), the inhibition is 24.8% (active).

For the compound `CN(C)CCN(C(=O)/C=C/c1cccs1)c1nc2c(F)cc(F)cc2s1`, the inhibition is 28.9% (active).

Take `CN(C)C=Nc1ncc2c([nH]c3ccccc32)c1C#N`: the inhibition was 23% (active).

Consider `CN(CC(=O)Nc1ccccc1Cl)C(=O)COC(=O)c1nc(Cl)c(Cl)c(Cl)c1Cl`, for which the inhibition was 30.8% (active).

Take `CC(Oc1cccc(Br)c1)C(=O)NNC(=O)c1ccccn1` (stereo not given): the inhibition is 35.8% (active).

Consider `c1ccc(CNc2nc(-c3ccccn3)nc3ccccc23)cc1`, for which the inhibition is 23.3% (active).

As for `O=C(c1ccc(S(=O)(=O)c2ccccc2Cl)c([N+](=O)[O-])c1)N1CCN(Cc2ccccc2)CC1`, the inhibition was 29.6% (active).

As to `Cc1ccc(CSC(Nc2ccc(F)cc2)=C(C#N)C#N)cc1`, the inhibition was 24.3% (active).

`CCOC(=O)c1c(-c2ccccc2)oc2ccc(OCC(O)CN(C)C)cc12` (stereo not given): the inhibition was 32.5% (active).

Consider `O=C(CCc1ccccc1)N/N=C/c1cc(Br)ccc1O`, for which the inhibition was 26.9% (active).

Take `Cc1ccc(-n2ncc3c(SCc4ccccn4)ncnc32)c(C)c1`: the inhibition was 27.6% (active).

Take `Cc1nc(/N=C(\N)NC(=O)NC2CCCCC2)nc2ccccc12`: the inhibition is 34.4% (active).

For the compound `Cn1c(/C=C/c2ccc(Br)cc2)c([N+](=O)[O-])c(=O)n(C)c1=O`, the inhibition was 23.9% (active).

Consider `O=C1c2cccc3c([N+](=O)[O-])ccc(c23)C(=O)N1c1nccs1`, for which the inhibition was 27% (active).

Regarding `CCN(CC)CCNC(=O)c1ccc(NC(=O)c2cn(-c3ccc(F)cc3)nc2-c2cccc(OC)c2)cc1`, the inhibition was 27.9% (active).
